This note sets out measurements from PubChem BioAssay.

Each structure is given as a SMILES string. Active and inactive are the calls of the source. Unless noted, how the calls were made is not given here.

Assay [1] in a line: resazurin metabolic signal in HepG2 cells – cell-based, resazurin fluorescence, 24 h, PK04 Diversity Set, profiling panel (AID 1172). The note with it: HepG2 viability, higher = more signal. A general note: Alamar Blue is a resazurin reagent that responds to reducing activity.
The nature of assay [2]: budding yeast growth changes without added modifier – OD600, strain BY4716, 24 h, basal condition, primary screen (AID 1173). To be noted: S. cerevisiae BY4716 growth, OD600, 24 h; higher = more signal, called active from +8 up or from −8 down.
Assay [3] can be described thus: viability profiling in MM1S myeloma cells – cell-based, resazurin fluorescence, basal, 24 h, PK04 Diversity Set, profiling panel (AID 1174).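 Further: MM1S multiple myeloma cell line.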 To be noted: higher = more signal, called active from +8 up or from −8 down.
Assay [4] has as its target Dihydroorotate dehydrogenase (quinone), mitochondrial (Plasmodium falciparum (isolate 3D7)) (UniProt Q08210). Briefly: inhibition of P. falciparum DHODH – biochemical, C-terminal His tag, absorbance 600 nm, primary screen (AID 1175).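 Further: recombinant parasite enzyme with a five histidine tag at its C terminus.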 To be noted: PfDHODH enzyme, DCIP absorbance 600 nm; higher = more signal, called active from +8 up or from −8 down.
The nature of assay [5]: inhibition of PAO1 biofilm formation – strain PAO1, LB-PBS medium, absorbance 600 nm, primary screen (AID 1176). The note with it: P. aeruginosa PAO1 growth/biofilm, A600, 12 h; higher = more signal.
Assay [6] is described as follows: growth modulation of vineyard yeast isolate – strain RM11-1a, OD600, basal, 24 h, primary screen (AID 1177).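 Further: cultures grown under basal conditions with no added stressor.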 To be noted: S. cerevisiae RM11-1a growth, OD600, 24 h; higher = more signal, called active from +8 up or from −8 down.
Assay [7] is described as follows: growth of efflux-deficient E. coli DRC39 – strain DRC39, OD650, 24 h, E. coli filamentation inducers, primary screen (AID 1178).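 Further: growth measured as culture turbidity by optical density at 650 nm.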 To be noted: E. coli DRC39 acrAB, higher = more signal, called active from +8 up or from −8 down.
The nature of assay [8]: growth of efflux-deficient E. coli DRC39 – strain DRC39, OD650, 48 h, E. coli filamentation inducers, primary screen (AID 1179).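 Further: screen aims at cell division blockers that make cells filament.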 To be noted: E. coli DRC39 delta-acrAB growth, higher = more signal, called active from +8 up or from −8 down.
A short description of assay [9]: viability profiling in RPMI8226 myeloma cells – cell-based, resazurin fluorescence, basal, 24 h, PK04 Diversity Set, profiling panel (AID 1180).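 Further: RPMI8826 multiple myeloma cell line at 5000 cells per well.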 The note with it: higher = more signal.
Assay [10] has as its target E3 ubiquitin-protein ligase XIAP (Homo sapiens) (UniProt P98170). Briefly: small molecules binding XIAP protein – biophysical, small-molecule microarray, fluorescence 635 nm, primary screen (AID 1181).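 Further: score merges 667 nm emission and signal to noise over triplicate slides.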 The note with it: higher = more signal.
Assay [11] has as its system XIP peptide (Xip251-270) binding. Briefly: XIP fragment 251-270 binding compounds – biochemical, small-molecule microarray, fluorescence 635/667 nm, 0.1 µg/mL protein, primary screen (AID 1182). To be noted: fluorescent protein binding, 635 nm, higher = more signal, called active from +8 up or from −8 down.
The test system of assay [12] is XIP peptide (Xip251-270). Briefly: compounds binding XIP fragment 251-270 – biochemical, small-molecule microarray, fluorescence 635/667 nm, 0.5 µg/mL protein, primary screen (AID 1183). The note with it: fluorescence 635 nm, higher = more signal.
Assay [13] in a line: blood-stage malaria parasite viability loss – strain 3D7, DAPI fluorescence, 100 nL, primary screen (AID 1184).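 Further: parasites grown inside human red blood cells in medium with human serum.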 The note with it: P. falciparum 3D7 growth, 3 d, higher = more signal.
Assay [14] addresses Homeobox protein Hox-A13 (Mus musculus) (UniProt Q62424). Briefly: disruptors of Hoxa13 oligonucleotide interaction – biochemical, fluorescence polarization, labeled oligonucleotide, primary screen (AID 1185). To be noted: Hoxa13:DNA binding, 15 min, higher = more signal, called active from +8 up or from −8 down.
Assay [15] can be described thus: blockers of DNA damage checkpoint Chk1 activation – imaging, HeLa, hydroxyurea, phospho-Chk1 antibody, percent positive cells, primary screen (AID 1186). To be noted: hydroxyurea-induced phospho-Chk1 immunofluorescence imaging, higher = more signal.
Assay [16] in a line: blockers of DNA damage checkpoint Chk1 activation – imaging, HeLa, hydroxyurea, phospho-Chk1 nuclear intensity, primary screen (AID 1187). To be noted: hydroxyurea-induced phospho-Chk1 immunofluorescence imaging, higher = more signal.

Homeobox protein Hox-A13 (Mus musculus), sequence (Q62424 whole entry, looked up): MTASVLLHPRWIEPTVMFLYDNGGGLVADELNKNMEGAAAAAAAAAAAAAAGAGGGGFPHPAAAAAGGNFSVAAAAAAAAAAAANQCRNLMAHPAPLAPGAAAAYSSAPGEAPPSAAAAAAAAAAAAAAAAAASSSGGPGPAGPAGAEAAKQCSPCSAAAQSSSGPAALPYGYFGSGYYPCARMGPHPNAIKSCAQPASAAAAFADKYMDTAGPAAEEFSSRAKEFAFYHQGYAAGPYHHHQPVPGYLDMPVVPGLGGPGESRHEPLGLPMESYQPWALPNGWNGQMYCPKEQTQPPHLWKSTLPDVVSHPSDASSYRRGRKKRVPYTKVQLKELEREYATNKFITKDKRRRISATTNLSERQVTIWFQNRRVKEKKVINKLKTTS
E3 ubiquitin-protein ligase XIAP (Homo sapiens), sequence (P98170 whole entry, looked up, the tested form may be a part): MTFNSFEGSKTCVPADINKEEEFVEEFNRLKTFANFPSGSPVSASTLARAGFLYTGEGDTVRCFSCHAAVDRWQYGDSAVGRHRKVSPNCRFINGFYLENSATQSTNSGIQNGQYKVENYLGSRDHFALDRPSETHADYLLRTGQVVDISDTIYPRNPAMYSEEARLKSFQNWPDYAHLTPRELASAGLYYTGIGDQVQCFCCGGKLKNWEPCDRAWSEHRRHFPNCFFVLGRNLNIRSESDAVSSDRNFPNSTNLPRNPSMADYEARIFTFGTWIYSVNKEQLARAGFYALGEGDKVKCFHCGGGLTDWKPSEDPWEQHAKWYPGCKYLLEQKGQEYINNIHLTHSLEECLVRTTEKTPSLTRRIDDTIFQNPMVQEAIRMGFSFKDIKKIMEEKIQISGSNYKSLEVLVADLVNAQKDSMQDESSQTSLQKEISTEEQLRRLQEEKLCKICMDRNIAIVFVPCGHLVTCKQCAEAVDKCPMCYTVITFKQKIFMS
Dihydroorotate dehydrogenase (quinone), mitochondrial (Plasmodium falciparum (isolate 3D7)), sequence (Q08210 whole entry, looked up): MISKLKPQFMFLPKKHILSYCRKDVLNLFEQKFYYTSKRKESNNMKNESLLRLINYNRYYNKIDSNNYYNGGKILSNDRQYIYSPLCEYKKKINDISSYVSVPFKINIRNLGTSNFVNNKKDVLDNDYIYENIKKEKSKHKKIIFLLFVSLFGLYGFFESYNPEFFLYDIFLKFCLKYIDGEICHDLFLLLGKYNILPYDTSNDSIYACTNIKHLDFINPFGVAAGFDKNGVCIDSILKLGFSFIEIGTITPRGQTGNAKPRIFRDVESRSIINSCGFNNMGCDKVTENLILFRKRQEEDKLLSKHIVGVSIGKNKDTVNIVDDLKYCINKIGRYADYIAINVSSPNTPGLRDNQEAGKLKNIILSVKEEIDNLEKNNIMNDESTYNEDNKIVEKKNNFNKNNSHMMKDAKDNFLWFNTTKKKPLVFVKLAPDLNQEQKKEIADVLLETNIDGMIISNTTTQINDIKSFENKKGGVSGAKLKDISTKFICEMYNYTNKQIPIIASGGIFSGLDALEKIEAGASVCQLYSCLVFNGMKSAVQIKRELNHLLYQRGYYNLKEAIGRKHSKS

Turning to `COCCOC(=O)N1C(=O)[C@@]2(c3cc(C#CCCO)ccc31)[C@H](c1ccc(OCCO)cc1)N1[C@H](c3ccccc3)[C@H](c3ccccc3)OC(=O)[C@H]1[C@@H]2C(N)=O`, the z-score in assay [1] is -0.569; in assay [2] it was 1.67 (inactive); in assay [3], -0.371 (inactive); in assay [5] it was 0.449 (inactive); in assay [6], 3.69 (inactive); in assay [7], 0.315 (inactive). Also, the z-score in assay [8] is 0.399 (inactive); in assay [9], -0.103; in [13] it was -0.222; in assay [14], -1.33 (inactive); in assay [15], -0.0438 (inactive); in assay [16], 0.51 (inactive). Besides, the composite z-score in [4] is 0.561 (inactive); in assay [10], -0.192; in [11], 0.464 (inactive); in assay [12], 0.779.

Regarding `COC(=O)c1c(CC[C@@H](CO)NC(=O)N[C@@H](Cc2ccccc2)Cn2cc(-c3ccccn3)nn2)oc(C(=O)N2CCOCC2)c1C(=O)OC`, the z-score in assay [1] is 0.482; in [2] it was -0.239 (inactive); in [3], 0.475 (inactive); in [5] it was -0.476 (inactive); in [6], 1.3 (inactive); in assay [7], 0.506 (inactive). Moreover, the z-score in assay [8] is 0.327 (inactive); in assay [9], 0.277; in [13] it was -0.671; in [14] it was -2.7 (inactive); in assay [15], 0.101 (inactive); in [16] it was 0.0064 (inactive). For the same molecule, the composite z-score in assay [4] was 0.138 (inactive); in [10], 0.23; in [11] it was 0.53 (inactive); in [12] it was 0.0134.

As to `CN1C(=O)C2C=CC(C(O)C=Cc3ccc([N+](=O)[O-])cc3)N(Nc3ccccc3)C2C1=O` (stereo not given), the z-score was -0.891 in assay [1]; -4.48 (inactive) in assay [2]; -1.55 (inactive) in [3]; 1.41 (inactive) in [5]; -0.709 (inactive) in assay [6]; -0.377 (inactive) in assay [7]. Moreover, the z-score in assay [8] was -0.668 (inactive); in [9], -1.45; in assay [13], 0.431; in assay [14], -5.37 (inactive); in assay [15] it was 0.0831 (inactive); in [16], -0.733 (inactive). Besides, the composite z-score in assay [4] was -1.01 (inactive); in [10], 0.376; in assay [11], 0.113 (inactive); in assay [12], 0.612.

Regarding `COC(=O)[C@@]1(Cc2ccc(OC)cc2)[C@H]2c3cc(C(=O)N(C)C)n(Cc4ccc(C(F)(F)F)nc4)c3C[C@H]2CN1C(=O)c1ccccc1`, the z-score in assay [1] is 0.133; in assay [2] it was 0.794 (inactive); in assay [3], -0.312 (inactive); in [5], -0.0019 (inactive); in [6], 0.44 (inactive); in [7] it was -0.22 (inactive). Moreover, the z-score was -0.18 (inactive) in assay [8]; 0.27 in assay [9]; 0.526 in assay [13]; -3.56 (inactive) in assay [14]; 0.832 (inactive) in [15]; 0.858 (inactive) in assay [16]. In addition, the composite z-score was -0.224 (inactive) in assay [4], 0.333 in assay [10], 0.233 (inactive) in [11] and 0.497 in assay [12].

`O=C1NC(=O)C2C1C=CC(C(O)c1ccc(-c3ccccc3)s1)N2Nc1ccc(Cl)cc1Cl` (stereo not given): the z-score in [1] is -3.58; in [2] it was -1.99 (inactive); in assay [3], -1.69 (inactive); in [5] it was 2.64 (inactive); in assay [6], 0.856 (inactive); in assay [7] it was 0.457 (inactive). Moreover, the z-score in assay [8] was -1.2 (inactive); in assay [9], -1.75; in assay [13], -0.0328; in [14], -3.64 (inactive); in assay [15], 0.197 (inactive); in assay [16], 0.136 (inactive). The composite z-score was 0.0414 (inactive) in assay [4], 0.849 in assay [10], -0.142 (inactive) in assay [11] and 0.701 in assay [12].

On to `O=C1C2C=CC(C(O)COCc3ccccc3)N(Nc3ccc([N+](=O)[O-])cc3)C2C(=O)N1c1ccccc1` (stereo not given), for which the z-score was 0.0505 in assay [1]; 0.858 (inactive) in assay [2]; 0.391 (inactive) in assay [3]; 0.589 (inactive) in assay [5]; 0.498 (inactive) in assay [6]; 0.24 (inactive) in [7]. The z-score is 0.613 (inactive) in assay [8]; 0.948 in [9]; -1.2 in assay [13]; -3.13 (inactive) in assay [14]; 0.0045 (inactive) in assay [15]; 0.54 (inactive) in assay [16]. Besides, the composite z-score in assay [4] was -0.262 (inactive); in [10], 0.0604; in [11], -0.183 (inactive); in [12], -0.006.

Regarding `COc1ccc(CCNC(=O)[C@@]2(C)c3ccccc3C(=O)N(c3ccc(C)cn3)[C@H]2c2ccc(CO)cc2)cc1`, the z-score in [1] was 0.437; in [2], -0.673 (inactive); in [3] it was 0.978 (inactive); in assay [5], -0.301 (inactive); in assay [6], 0.0798 (inactive); in assay [7], 0.0083 (inactive). For the same molecule, the z-score was 0.737 (inactive) in assay [8]; 0.933 in [9]; 1.36 in assay [13]; -1.58 (inactive) in assay [14]; 0.366 (inactive) in [15]; 0.822 (inactive) in assay [16]. Further, the composite z-score is -0.907 (inactive) in assay [4], -0.0838 in [10], 1.66 (inactive) in assay [11] and 0.639 in assay [12].

Turning to `CCCCN1CC=CC23O[C@@H]4/C=C\CCCOC(=O)C4[C@H]2C(=O)N(CCCO)[C@@H]3C1=O` (stereo not given in full), the z-score in assay [1] is 0.426; in [2], 0.129 (inactive); in assay [3], 0.31 (inactive); in assay [5], 0.55 (inactive); in [6], -1.39 (inactive); in assay [7], -0.0564 (inactive). For the same molecule, the z-score was -0.314 (inactive) in assay [8]; 0.309 in assay [9]; 0.651 in [13]; -5.29 (inactive) in assay [14]; 0.267 (inactive) in assay [15]; 0.576 (inactive) in [16]. Moreover, the composite z-score is 0.119 (inactive) in [4], -0.31 in assay [10], 1.48 (inactive) in [11] and 0.737 in [12].

With `COc1ccc(NN2C(C(O)c3ccc(N(C)C)cc3)C=CC3C(=O)N(C4CCCCC4)C(=O)C32)cc1` (stereo not given), the z-score in assay [1] is 0.252; in assay [2] it was -0.796 (inactive); in assay [3], -0.0447 (inactive); in [5] it was 0.862 (inactive); in assay [6], -0.0156 (inactive); in assay [7], -0.723 (inactive). The z-score in [8] was -0.224 (inactive); in [9], -1; in [13], -0.087; in assay [14], -4.68 (inactive); in [15], -0.217 (inactive); in assay [16], -0.837 (inactive). Further, the composite z-score was 0.128 (inactive) in assay [4], 0.17 in assay [10], 1.02 (inactive) in assay [11] and 0.68 in [12].

As to `COC(=O)[C@@]1(CCC(=O)OC(C)(C)C)N=C(c2ccc(OCCCO)cc2)O[C@H]1c1ccccc1`, the z-score in assay [1] was -0.291; in [2] it was -0.814 (inactive); in assay [3], -1.34 (inactive); in assay [5], 0.618 (inactive); in assay [6], 1.47 (inactive); in [7], -3.29 (inactive). In addition, the z-score in assay [8] was -0.735 (inactive); in [9], -0.808; in assay [13], -2.43; in assay [14], -4.58 (inactive); in [15], -0.17 (inactive); in assay [16], 0.284 (inactive). In addition, the composite z-score in [4] was 1.27 (inactive); in assay [10] it was -0.0095; in assay [11], 0.485 (inactive); in assay [12], 0.732.
